CHT allo act = allosteric activators of human choline transporter CHT; B-score at 10 µM; actives 0.49% (n = 310,000); CHT-expressing cells, membrane potential dye, choline EC20; hits give high values; LV-AA mutant CHT in HEK293 cells; Q9GZV3;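 active = initial fluorescence not abnormally high and integrated response B-score, plate-corrected, over 3 SD above library mean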
Target sequence (Q9GZV3 whole entry, looked up): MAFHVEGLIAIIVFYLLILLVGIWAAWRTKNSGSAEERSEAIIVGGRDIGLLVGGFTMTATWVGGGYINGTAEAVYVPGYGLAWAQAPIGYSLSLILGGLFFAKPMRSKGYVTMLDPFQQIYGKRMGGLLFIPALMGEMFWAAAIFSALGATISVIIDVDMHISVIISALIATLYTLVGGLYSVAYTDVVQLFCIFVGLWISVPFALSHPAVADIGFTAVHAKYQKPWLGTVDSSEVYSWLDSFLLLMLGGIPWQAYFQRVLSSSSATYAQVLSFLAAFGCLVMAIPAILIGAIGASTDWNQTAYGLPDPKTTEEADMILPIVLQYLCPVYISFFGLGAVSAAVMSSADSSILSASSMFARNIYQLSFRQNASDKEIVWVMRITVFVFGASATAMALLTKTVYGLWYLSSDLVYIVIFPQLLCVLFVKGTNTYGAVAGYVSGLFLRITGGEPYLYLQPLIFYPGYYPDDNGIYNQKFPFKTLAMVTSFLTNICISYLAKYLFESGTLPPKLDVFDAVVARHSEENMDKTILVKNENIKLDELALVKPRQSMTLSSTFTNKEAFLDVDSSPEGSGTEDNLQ
Mot1-301 SUMO = SUMOylation pathway inhibition by Mot1-301 growth rescue; AID 2716; S. cerevisiae Mot1-301 growth rescue, ATP luminescence, 38.5C; percent above DMSO median, 100 means doubled; growth rescue, % at 18.8 µM; actives 1% (n = 320,000);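 active = every valid replicate shows activation above 250% relative to neutral control wells; inactive = the rest, any valid replicate at or below 250%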
MEKK2mut PB1 HTS = signal of MEK5 binding to mutant human MEKK2 PB1 domain | bead flow cytometry, Alexa488-MEK5 binding to MEKK2 mutant | percent response, % at 10 µM | actives 0.35% (n = 290,000) | AID 1530; in the data active = percent response above about 24%, passing the limit was not always enough
CHT block = inhibitors of human choline transporter CHT; Q9GZV3; CHT-expressing cells, membrane potential dye, choline response; hits give low values; B-score at 10 µM; actives 0.86% (n = 310,000);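 active = B-score over 3 SD under the library average, and starting fluorescence ratio not unusually high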;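 also: choline stimulus applied at its EC90 after an EC20 pre-addition; B-score computed on integrated fluorescence ratio after choline addition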
MEKK2wt PB1 HTS = raises or lowers MEK5 binding to wildtype human MEKK2 PB1 domain | AID 1531 | bead flow cytometry, Alexa488-MEK5 binding to MEKK2 WT; actives lie on both sides | binding response (% of control), % at 10 µM | actives 1.1% (n = 290,000) | Q9Y2U5; in the data active = binding response below about 67% or above about 130%
MEKK3 PB1 HTS = MEKK3-MEK5 PB1 interaction, increase or decrease; bead-based flow cytometry, Alexa488-MEK5 binding to MEKK3; actives lie on both sides; 0 = blocked by unlabeled MEK5, 100 = vehicle; binding response (% of control), % at 10 µM; actives 1.4% (n = 290,000); AID 1529;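 active = binding response more than 3 SD above or below the average of its plate-row segment, actives on both sides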;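 also: Alexa488 bead fluorescence after subtracting the streptavidin-only scavenger bead signal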
Mot1 SUMO dose = yeast SUMO pathway inhibition in dose response. S. cerevisiae Mot1-301 galactose growth, ATP luminescence, 24 h; -100 = growth of slx-deleted rescue strain. AID 493004. shares compounds with Mot1-301 SUMO. 2,300 tested, under 10 active. growth activity, percent, % at 42 µM;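 active = Signal drops as the depositor expects, and the fitted half-maximal dose is no more than ten times the top valid tested dose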;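 also: more negative values mean stronger growth rescue toward the control strain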
A number is an active result; - = inactive; . = no result shown; + = active, no number; ! = not confirmed by another sample. Compounds with a hit are over-represented: about 4.1% of the library has one in this group of screens.

SMILES	CHT allo act	Mot1-301 SUMO	MEKK2mut PB1 HTS	CHT block	MEKK2wt PB1 HTS	MEKK3 PB1 HTS	Mot1 SUMO dose
CCOc1cc(/C=N/NC(N)=O)cc(Br)c1OCC(=O)Nc1cccc2ccccc12	-	-	-	-	-	-	.
Cc1ccc(NC(=O)C2=C(O)c3ccccc3N(C)S2(=O)=O)cc1	-	-	-	-	-	-	.
O=C(/C=C/c1cccc([N+](=O)[O-])c1)NCCSCc1ccccc1Cl	-	-	-	-	-	-	.
CCOc1ccccc1N1Cc2cc(C)c(C)cc2C1	-	-	-	-	-	-	.
CC1C(=NO)C(C)C(c2ccc(N(C)C)cc2)NC1c1ccc(N(C)C)cc1 (stereo not drawn)	-	-	.	-	.	.	.
COc1ccc(CN2C(=O)[C@@H]3Cc4c([nH]c5ccccc45)C(C)(C)N3C2=O)cc1	-	-	-	-	-	-	.
CCCC1Cc2c(sc3ncnc(N)c23)CO1 (stereo not drawn)	-	420	-	-	-	-	-
Cc1ccc(C(=O)CCC(=O)OCC(=O)N(C)c2c(N)n(Cc3ccccc3)c(=O)[nH]c2=O)cc1	-	-	.	-	.	.	.
CCOc1ccc(N2CC(C(=O)OC)CC2=O)cc1 (stereo not drawn)	-	385	-	-	-	-	-
O=c1[nH]c(CN2CCN(CCO)CC2)nc2ccccc12	-	587	-	-	-	-	-
CC(C)CCNC(=O)Nc1ccc2c(c1)N(C)C(=O)CS2	-	+	-	-	-	-	-
O=C(COC(=O)c1ccc([N+](=O)[O-])o1)Nc1ncc(Cl)cc1Cl	.	848	.	.	.	.	-
N#CNC(=Nc1ccc(Cl)cc1)Oc1ccccc1	-	-	-	-	-	-	.
CN/C(=C/[N+](=O)[O-])NCCSCc1ccc(CN(C)C)o1	-	860!	-	-	-	-	-
Cc1ccc(SCC(=O)O/N=C(\N)c2cccc([N+](=O)[O-])c2)cc1	-	+	.	-	.	.	-
CCOC(=O)C1=C(N)c2ccccc2CC1C1CCCC1 (stereo not drawn)	-	552	-	-	-	-	-
O=C1OCCC1Sc1nc2ccccc2n1Cc1ccccc1 (stereo not drawn)	-	-	-	-	-	-	.
Cc1noc(C)c1C(=O)OCC(=O)Nc1c(F)cccc1F	-	.	-	-	-	-	.
Cc1ccc2nc(N/N=C/c3ccccc3F)nc(-c3ccccc3)c2c1	-	473	-	-	-	-	-
O=C(CSc1nnc(CCc2ccccc2)n1-c1ccc(Cl)cc1)c1ccccc1	-	-	-	-	-	-	.
COc1cc2c(=O)n(-c3ccc(C)cc3)c(=O)n(CC(=O)c3ccc4c(c3)OCO4)c2cc1OC	-	694	-	-	-	-	-
Cc1ccccc1-c1cc(C(=O)Nc2sc(C(=O)OC(C)C)c(C)c2C#N)c2ccccc2n1	-	-	-	-	-	-	.
COC(=O)c1ccc2[nH]c(C(C)(C)O)c(C)c2c1	-	684	-	-	-	-	-
Cc1c(C)n(CC(O)CN2CCCCCC2)c2ccccc12 (stereo not drawn)	-	-	-	-	-	-	.
Cc1cccc(NC(=O)c2ccc(S(=O)(=O)N3CCOCC3)cc2)c1C	-	-	-	-	-	-	.
SMILES	CHT allo act	Mot1-301 SUMO	MEKK2mut PB1 HTS	CHT block	MEKK2wt PB1 HTS	MEKK3 PB1 HTS	Mot1 SUMO dose
COCCNC(=O)c1csc(Nc2cccc3ccccc23)n1	-	-	-	-	-	-	.
O=C(N/N=C/c1ccncc1)c1ccccc1[N+](=O)[O-]	-	-	-	-	-	-	.
O=C(CCl)Nc1cc(-c2ccccc2)nn1-c1ccccc1	-	-	-	-	-	-	.
CNc1oc(-c2ccccc2F)nc1S(=O)(=O)c1ccc(C)cc1	-	-	-	-	-	-	.
COc1ccc(CNC(=O)COC(=O)c2cc(S(=O)(=O)N3CCOCC3)ccc2O)cc1OC	.	-	.	.	.	.	.
CSc1nncc(/C(C)=N\Nc2cccc(C)c2)n1	-	366	.	-	.	.	-
CCOC(=O)N1CCN(C(=O)c2ccccc2-c2ccccc2)CC1	-	436	-	-	-	-	-
CN(C)CCn1c(=O)n(Cc2ccccc2)c(=O)c2c3c(sc21)CCCCC3	-	-	-	-	-	-	.
CS(=O)(=O)N(CC(=O)NCCSCc1ccccc1)c1ccc2c(c1)OCO2	-	+	-	-	-	-	-
CC1(C)c2[nH]c3ccccc3c2C[C@H]2C(=O)N(Cc3cccc(F)c3)C(=O)N21	-	448	-	-	-	-	-
C=CCn1c(=N)c(C(=O)NCCCOC)cc2c(=O)n3ccccc3nc21	-	603	-	-	-	-	-
COc1cc(C(=O)N/N=C/c2ccccn2)cc(OC)c1OC	-	935	-	-	-	-	-
Cc1ccc(N(CC(=O)NCCc2ccc(Cl)cc2)S(=O)(=O)c2c(C)noc2C)cc1	-	510	-	-	-	-	-
CS(=O)(=O)N1CCCC(C(=O)NCc2ccco2)C1 (stereo not drawn)	-	384	-	-	-	-	-
Cc1ccc(-c2cc(C(=O)O)c3ccccc3n2)s1	-	891	-	-	-	-	-
CCn1c(CSCc2ccc(C)cc2)nnc1SCC(=O)NCc1ccccc1	-	-	.	-	.	.	.
C/C(=N\NC(=S)Nc1ccccc1)C1Cc2ccccc2C(=O)O1 (stereo not drawn)	-	393	-	-	-	-	-
O=C(NCCc1nnc2ccc(NCc3cccnc3)nn12)c1ccccc1F	-	-	-	-	-	-	.
CC[N+](CC)(CC)CCCCOc1ccc2c(c1)C(=O)c1cc(OCCCC[N+](CC)(CC)CC)ccc1-2	-	-	-	-	-	-	.
CS(=O)(=O)N(CC(=O)Nc1ccccc1C(=O)N1CCCC1)c1ccc2c(c1)OCO2	-	822	-	-	-	-	-
